From ChEMBL document CHEMBL1157539, “Thousands of chemical starting points for antimalarial lead identification” (Nature, 2010)

Tested on: HepG2
Assay: GSK_TCMDC: Percent inhibition of human HepG2 cell line. Test compounds present at 10uM.
Assay type: functional

SMILES	Inhibition [%]
CCOc1ccc(-c2nc(NC(=O)CS(=O)(=O)c3ccccc3)sc2C)cc1	6
Oc1ccc2ncnc(Nc3ccc(OCc4cccc(F)c4)c(Cl)c3)c2c1	24
O=C(C=CC(=O)N1CCCCC1)NCc1ccccc1	6
CC(C)(CNCc1ccc(Cl)cc1)c1nc(-c2ccc(Cl)c(O)c2)c(-c2ccncc2)[nH]1.Cl	86
Cc1cccc2nc(-c3ccc(-c4cccc(CNCCCN5CCCC5=O)c4)cc3)[nH]c12.O=C(O)C(F)(F)F	6
O=C(N[C@@H](CC1CCCCC1)C(=O)NCCN1CCCC1)c1ccc(O)c(-c2ccc(Cl)c(Cl)c2)c1	16
N#Cc1ccc(C=Cc2nccc3c2[nH]c2ccccc23)cc1	33
CCN(CC)CCOc1ccc(C(O)(C#CC(O)(c2ccc(Br)cc2)c2ccc(OCCN(CC)CC)cc2)c2ccc(Br)cc2)cc1 (centres undefined)	99
Cl.Nc1c(C(=O)NCCCCN2CCN(c3nsc4ccccc34)CC2)sc2ccccc12	26
COc1ccc2ccccc2c1C=NNc1ccnc2cc(Cl)ccc12	20
Cc1noc(C)c1-c1cccc(CNCc2ccc(-c3cccc(-c4nc5cc(F)ccc5[nH]4)c3)cc2)c1.O=C(O)C(F)(F)F	37
Br.CCCOC(=O)c1ccc(OCCCON2C(=N)N=C(N)NC2(C)C)cc1	61
CC(C)n1ncc2c3c(N)nc(N)nc3ccc21	64
Cc1noc(-c2ccc3c(c2)CCN(CCC2CCC(NC(=O)c4cc5ccccc5[nH]4)CC2)CC3)n1.Cl (centres undefined)	21
